Here are results for 25 molecules from PubChem BioAssay (EPA / NIEHS).

“And” between values parts separate entries of the source, which are not always exact repeats. Identical values can stand only once. Inconclusive results are not listed. Some structures have more than one record in an assay (separate samples or runs), and their calls can disagree. The source made the active and inactive calls. Rule for the calls, unless noted: active = hit-call score of the fitted dose curve at least 0.9, where 1 is the maximum; inactive = score below 0.9.

Chain of Estrogen receptor (Homo sapiens) (P03372 whole entry, looked up): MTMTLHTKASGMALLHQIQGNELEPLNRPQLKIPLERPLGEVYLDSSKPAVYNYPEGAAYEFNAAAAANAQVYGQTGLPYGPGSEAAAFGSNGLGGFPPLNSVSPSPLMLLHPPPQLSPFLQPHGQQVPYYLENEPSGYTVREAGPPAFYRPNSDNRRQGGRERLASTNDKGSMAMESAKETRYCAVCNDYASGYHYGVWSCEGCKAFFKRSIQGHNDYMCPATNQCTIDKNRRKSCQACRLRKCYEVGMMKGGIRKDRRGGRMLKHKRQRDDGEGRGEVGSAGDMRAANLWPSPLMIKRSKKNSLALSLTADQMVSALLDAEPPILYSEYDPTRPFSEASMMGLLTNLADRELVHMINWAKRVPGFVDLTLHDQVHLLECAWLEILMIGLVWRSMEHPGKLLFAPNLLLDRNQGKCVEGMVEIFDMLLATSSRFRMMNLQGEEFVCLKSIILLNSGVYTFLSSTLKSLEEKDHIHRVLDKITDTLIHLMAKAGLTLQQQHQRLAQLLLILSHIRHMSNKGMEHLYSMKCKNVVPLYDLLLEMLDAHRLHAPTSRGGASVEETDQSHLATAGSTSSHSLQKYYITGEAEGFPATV

Test system in one assay: not listed separately
Description: CCTE_Shafer_MEA_acute_synchrony_index: CCTE's Neural Acute Assay for Synchrony, Shafer Lab (AID 2284027).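 Note: fitted for loss of signal so actives lower synchrony relative to DMSO.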 Put shortly: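 Readout is percent change in the unitless network synchrony index (0 low, 1 high) between a 40-min baseline and a 40-min recording in compound. Cultures were primary rat cortical neurons on MEAs, treated at 0.03-40 uM on DIV 13 or 15.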
What is called AC50 is the concentration giving half of the maximal activity seen. For the molecule `Cc1nc(N(C)C)nc(OC(=O)N(C)C)c1C`, the AC50 is 20 µM (active).

For the molecule `CN/C(=N\[N+](=O)[O-])NCc1cnc(Cl)s1`, the molecule was classed as inactive.

As for `COP(=S)(OC)SCn1nnc2ccccc2c1=O`, the call was inactive.

For the molecule `CCCCC(O)(Cn1cncn1)c1ccc(Cl)cc1Cl` (centres undefined), the molecule was called inactive.

`CCCN(CC)CC1COC2(CCC(C(C)(C)C)CC2)O1` (centres undefined): the molecule was classed as inactive.

On to `Clc1nc(Cl)nc(Nc2ccccc2Cl)n1`, for which the molecule was called inactive.

For the molecule `N#CN=C1SCCN1Cc1ccc(Cl)nc1`, the result was inactive.

As for `CCOc1nc(F)cc2nc(S(=O)(=O)Nc3c(Cl)cccc3Cl)nn12`, the outcome was inactive.

Consider `CCOP(=O)(OCC)Oc1nc(Cl)c(Cl)cc1Cl`, for which the half-maximal activity concentration (AC50) was 0.0262 µM (active).

With `CCOC(=O)C(C)OC(=O)c1cc(Oc2ccc(C(F)(F)F)cc2Cl)ccc1[N+](=O)[O-]` (centres undefined), the molecule was called inactive.

In the case of `CC(C)N1C(=O)c2ccccc2NS1(=O)=O`, the molecule was called inactive.

Consider `CC1(C)CCC(=Cc2ccc(Cl)cc2)C1(O)Cn1cncn1` (centres undefined), for which the outcome was inactive.

In the case of `O=C(Nc1ccccc1-c1ccc(Cl)cc1)c1cccnc1Cl`, the concentration at half-maximal activity (AC50) is 25.3 µM (active).

On to `N#Cc1c[nH]cc1-c1cccc2c1OC(F)(F)O2`, for which the result was inactive.

A further assay deals with Estrogen receptor (Homo sapiens) (UniProt P03372). Description: CCTE_Deisenroth_AIME_384WELL_LUC_Active: CCTE's 384-well Estrogen Receptor Transactivation Assay with AIME metabolic competence (ERTA luciferase; metabolism positive), Deisenroth Lab (AID 2284030; active = hit-call score of the fitted dose curve at least 0.9, where 1 is the maximum). The procedure, abridged:
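In this metabolism-positive format, a 2-hour exposure to alginate-immobilized rat S9 precedes a 24 hour luciferase transactivation readout in VM7Luc4E2 cells. Dosing spans 10 concentrations from 0.002 to 200 uM.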
With `CCCC(=NOCC)C1=C(O)CC(CC(C)SCC)CC1=O` (centres undefined), the molecule was called inactive.

Take `CC1(C)C(C=C(Cl)Cl)C1C(=O)OC(C#N)c1cccc(Oc2ccccc2)c1` (centres undefined): the concentration at half-maximal activity (AC50) was 40.8 µM (active).

For `CC(C)=CC1C(C(=O)OCc2coc(Cc3ccccc3)c2)C1(C)C` (centres undefined), the outcome was inactive.

For the molecule `C=C(C)CN(CC)c1c([N+](=O)[O-])cc(C(F)(F)F)cc1[N+](=O)[O-]`, the molecule was classed as inactive.

Regarding `Cc1ccc(N=CN(C)C=Nc2ccc(C)cc2C)c(C)c1`, the molecule was called inactive.

For the molecule `CC(C)N1C(=O)N(c2ccccc2)CSC1=NC(C)(C)C`, the result was inactive.

As to `COP(=S)(OC)SCn1nnc2ccccc2c1=O`, the molecule was called inactive.

`CCOP(=O)(OCC)Oc1nc(Cl)c(Cl)cc1Cl`: the call was inactive.

Take `CCOC(=O)C(C)OC(=O)c1cc(Oc2ccc(C(F)(F)F)cc2Cl)ccc1[N+](=O)[O-]` (centres undefined): the outcome was inactive.

On to `CC(C)N1C(=O)c2ccccc2NS1(=O)=O`, for which the result was inactive.

Take `O=C(Nc1ccccc1-c1ccc(Cl)cc1)c1cccnc1Cl`: the result was inactive.

Test system in a further assay: not listed separately
The assay can be described thus: CCTE_Shafer_MEA_dev_firing_rate_mean: CCTE's Neural Network Formation Assay for Mean Firing Rate, Shafer Lab (AID 2284031).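 For AC50: curve fitted for loss of firing so AC50 reflects decreased mean firing rate.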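 Note: AUC of well mean spike rate recorded on DIV 5 7 9 and 12.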 Put shortly:
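Rat primary cortical neurons were seeded on multielectrode arrays and treated from plating through day 12, with redosing at each feed. Spontaneous spiking was recorded four times; mean firing rate AUC was fitted downward against DMSO.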
Regarding `CC1(C)C(C(=O)OC(C#N)c2cccc(Oc3ccccc3)c2)C1(C)C` (centres undefined), the call was inactive.

For `CC1(C)C(C=C(Cl)Cl)C1C(=O)OC(C#N)c1cccc(Oc2ccccc2)c1` (centres undefined), the AC50 was 2.98 µM (active) and the molecule was classed as inactive.

With `CC(C)=CC1C(C(=O)OCc2coc(Cc3ccccc3)c2)C1(C)C` (centres undefined), the result was inactive.

In the case of `CNC(=O)Oc1cccc2ccccc12`, the call was inactive.

Consider `C=C(C)CN(CC)c1c([N+](=O)[O-])cc(C(F)(F)F)cc1[N+](=O)[O-]`, for which the AC50 was 12.8 µM (active).

For `COC(=O)N(C(=O)N1CO[C@@]2(C(=O)OC)Cc3cc(Cl)ccc3C2=N1)c1ccc(OC(F)(F)F)cc1`, the call was inactive.

Consider `CO/N=C(/C1=NOCCO1)c1ccccc1Oc1ncnc(Oc2ccccc2Cl)c1F`, for which the concentration at half-maximal activity (AC50) is 589 nM (active) and 960 nM (active).

In the case of `Cc1c(COC(=O)[C@@H]2[C@H](/C=C(\Cl)C(F)(F)F)C2(C)C)cccc1-c1ccccc1`, the concentration at half-maximal activity (AC50) is 847 nM (active) and 2.07 µM (active).

For the molecule `CN/C(=N\[N+](=O)[O-])NCc1cnc(Cl)s1`, the result was inactive.

Take `COP(=S)(OC)SCn1nnc2ccccc2c1=O`: the molecule was classed as inactive.

For the molecule `CCCN(CC)CC1COC2(CCC(C(C)(C)C)CC2)O1` (centres undefined), the AC50 is 0.066 µM (active).

Regarding `N#CN=C1SCCN1Cc1ccc(Cl)nc1`, the call was inactive.

Take `CCOP(=O)(OCC)Oc1nc(Cl)c(Cl)cc1Cl`: the molecule was classed as inactive.

For the molecule `CCOC(=O)C(C)OC(=O)c1cc(Oc2ccc(C(F)(F)F)cc2Cl)ccc1[N+](=O)[O-]` (centres undefined), the result was inactive.

Turning to `O=C(Nc1ccccc1-c1ccc(Cl)cc1)c1cccnc1Cl`, the AC50 was 4.96 µM (active) and the outcome was inactive.

Test system in the next assay: not listed separately
The assay can be described thus: CCTE_Deisenroth_AIME_384WELL_CTox_Active: Cytotoxicity Assessment (CTOX) in CCTE's 384-well Estrogen Receptor Transactivation Assay with AIME metabolic competence (metabolism positive), Deisenroth Lab (AID 2284037; active = hit-call score of the fitted dose curve at least 0.9, where 1 is the maximum;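 note: chemicals first conditioned 2 h by alginate-bound induced rat liver S9 before cells; activity means signal loss indicating cell death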). The procedure, abridged: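 Cytotoxicity in VM7Luc4E2 breast cells, 24 hour, measured as protease-substrate fluorescence loss, after 2-hour metabolic conditioning with induced rat hepatic S9 in alginate microspheres. Concentrations 0.002 - 200 uM, 10 points, bidirectional fitting.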
`CC(C)=CC1C(C(=O)OCc2coc(Cc3ccccc3)c2)C1(C)C` (centres undefined): the result was inactive.

As to `C=C(C)CN(CC)c1c([N+](=O)[O-])cc(C(F)(F)F)cc1[N+](=O)[O-]`, the call was inactive.

On to `COC(=O)N(C(=O)N1CO[C@@]2(C(=O)OC)Cc3cc(Cl)ccc3C2=N1)c1ccc(OC(F)(F)F)cc1`, for which the outcome was inactive.

Consider `CO/N=C(/C1=NOCCO1)c1ccccc1Oc1ncnc(Oc2ccccc2Cl)c1F`, for which the half-maximal activity concentration (AC50) was 32.8 µM (active).

With `Cc1ccc(N=CN(C)C=Nc2ccc(C)cc2C)c(C)c1`, the call was inactive.

Regarding `CC(C)N1C(=O)N(c2ccccc2)CSC1=NC(C)(C)C`, the molecule was called inactive.

`COP(=S)(OC)SCn1nnc2ccccc2c1=O`: the outcome was inactive.

Take `CCCCC(O)(Cn1cncn1)c1ccc(Cl)cc1Cl` (centres undefined): the half-maximal activity concentration (AC50) was 162 µM (active).

On to `CCOc1nc(F)cc2nc(S(=O)(=O)Nc3c(Cl)cccc3Cl)nn12`, for which the molecule was called inactive.

`CCOC(=O)C(C)OC(=O)c1cc(Oc2ccc(C(F)(F)F)cc2Cl)ccc1[N+](=O)[O-]` (centres undefined): the outcome was inactive.

The target of a further assay is Estrogen receptor (Homo sapiens) (UniProt P03372). The assay can be described thus: CCTE_Deisenroth_AIME_384WELL_LUC_Inactive: CCTE's 384-well Estrogen Receptor Transactivation Assay without AIME metabolic competence (ERTA luciferase; metabolism negative), Deisenroth Lab (AID 2284038; active = hit-call score of the fitted dose curve at least 0.9, where 1 is the maximum;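 note: VM7Luc4E2 breast cells given medium preincubated 2 h with S9-free microspheres; hits raise estrogen receptor luciferase signal so potencies reflect agonists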). Put shortly:
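Metabolism-negative mode: chemicals (10-point, 0.002–200 uM) held 2 h with alginate-water microspheres, then conditioned medium applied to VM7Luc4E2 cells for 24 h. Luciferase induction referenced to 17beta-estradiol.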
For the molecule `CCCC(=NOCC)C1=C(O)CC(CC(C)SCC)CC1=O` (centres undefined), the call was inactive.

Take `CC1(C)C(C=C(Cl)Cl)C1C(=O)OC(C#N)c1cccc(Oc2ccccc2)c1` (centres undefined): the concentration at half-maximal activity (AC50) is 57.9 µM (active).

In the case of `CC(C)=CC1C(C(=O)OCc2coc(Cc3ccccc3)c2)C1(C)C` (centres undefined), the result was inactive.

For the molecule `C=C(C)CN(CC)c1c([N+](=O)[O-])cc(C(F)(F)F)cc1[N+](=O)[O-]`, the outcome was inactive.

On to `Cc1ccc(N=CN(C)C=Nc2ccc(C)cc2C)c(C)c1`, for which the molecule was called inactive.

As for `CC(C)N1C(=O)N(c2ccccc2)CSC1=NC(C)(C)C`, the molecule was called inactive.

Regarding `COP(=S)(OC)SCn1nnc2ccccc2c1=O`, the call was inactive.

`CCOc1nc(F)cc2nc(S(=O)(=O)Nc3c(Cl)cccc3Cl)nn12`: the molecule was called inactive.

With `CCOP(=O)(OCC)Oc1nc(Cl)c(Cl)cc1Cl`, the outcome was inactive.

With `CCOC(=O)C(C)OC(=O)c1cc(Oc2ccc(C(F)(F)F)cc2Cl)ccc1[N+](=O)[O-]` (centres undefined), the molecule was called inactive.

Turning to `CC(C)N1C(=O)c2ccccc2NS1(=O)=O`, the result was inactive.

With `O=C(Nc1ccccc1-c1ccc(Cl)cc1)c1cccnc1Cl`, the molecule was classed as inactive.
